An excerpt weighted towards active compounds, which were near 1.6% of everything screened.
KCNQ2 pot: potentiators of rat KCNQ2 potassium channel | 0.54% of 310,000 active | AID 2239, 2010 | B-score at 10 µM | CHO-K1 KCNQ2, FluxOR thallium flux fluorescence; active compounds read high | Potassium voltage-gated channel subfamily KQT member 2 (Rattus norvegicus), O88943;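 active means fluorescence ratio B-score at least 3 SD of library B-scores, with initial fluorescence B-score within 3 of them, cut at about 5.3 in these data; same plate scores as AID 2156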;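 further: B-score of peak minus minimum over baseline fluorescence ratio after K+ and Tl+ stimulus; positive B-score means potentiation of KCNQ2 with more thallium influx and brighter signal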
KCNQ2 block: rat KCNQ2 potassium channel inhibitors, primary screen, cell-based, CHO-K1, FluxOR thallium flux, B-score; B-score at 10 µM; 1.1% of 310,000 active; Potassium voltage-gated channel subfamily KQT member 2 (Rattus norvegicus), O88943; 20 min; active compounds read low;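 active means fluorescence ratio B-score at most minus 3 library SDs, with starting brightness B-score within 2 library SDs, cut at about -5.5 in these data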
KCNQ2 inh conf: rat KCNQ2 potassium channel inhibitors, confirmation, cell-based, thallium flux. shares compounds with KCNQ2 block. KCNQ2-expressing cells, inhibition; active compounds read low. activity change, negative = inhibition, % at 10 µM. 57% of 1,000 active;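 further: 0% = vehicle wells and values are ratio percent relative to vehicle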
KCNQ1 spec: human KCNQ1 channel inhibition, counter-screen for KCNQ2 inhibitor project, cell-based, FluxOR thallium flux; shares compounds with KCNQ2 block; KCNQ1-expressing cells, FluxOR thallium flux fluorescence; active compounds read low; activity change, negative = inhibition, % at 10 µM; 15% of 1,000 active;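 active means activity change at least 3 SD of negative controls below their mean in both duplicate wells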;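 further: CHO cells stably transfected with KCNQ1 and depolarized by potassium stimulus; peak minus minimum fluorescence over baseline after thallium addition; 0% = vehicle negative control and -100% = blank without thallium stimulus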
CHO parental ctr: thallium flux change in parental CHO cells, counter-screen for KCNQ2 inhibitor project; shares compounds with KCNQ2 block; active compounds read low; activity change, % at 10 µM; 14% of 1,000 active; AID 493029, 2011;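 further: 0% = vehicle negative controls with stimulus buffer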
KCNQ2 inh confirm: rat KCNQ2 channel inhibitors, confirmation, cell-based, automated patch clamp, single concentration. 49% of 550 active. KCNQ2-expressing cells, automated patch clamp current. AID 588531, 2011. shares compounds with KCNQ2 block. calls only at 10 µM
An asterisk follows results filed as active. Unless noted, how the calls were made is not given here.

Screening CC(=O)c1ccc(OCc2cc(C(=O)NCCc3ccc(Cl)cc3)no2)cc1 returned KCNQ2 block inactive.
For CCN(CC)S(=O)(=O)c1ccc(C)c(NC(=O)COc2ccc(Cl)cc2Br)c1 the results were KCNQ2 pot 0.05 and KCNQ2 block inactive.
Screening Cc1nnc(SCCOc2ccccc2)s1 returned KCNQ2 pot 1.3 and KCNQ2 block inactive.
CC(=O)N1CCn2c3c(c4cc(C)ccc42)CCCC31 (stereo not given) was read as KCNQ2 pot 0.68 and KCNQ2 block inactive.
For O=C(NCC1CCCO1)c1cc2ccccc2o1 (stereo not given) the results were KCNQ2 pot 0.49 and KCNQ2 block inactive.
`C/C(=N\NC(=S)NCCc1ccccc1)c1ccc(O)cc1O` gave KCNQ2 pot 0.01 and KCNQ2 block inactive.
CCN(CC)C(=O)CSc1nc2ccccc2c(=O)n1CC1CCCCC1 was read as KCNQ2 pot -6.6, KCNQ2 block -6.6*, KCNQ2 inh conf -45%*, KCNQ1 spec -38%*, CHO parental ctr -30%* and KCNQ2 inh confirm active.
COc1ccccc1OCC(=O)Nc1cc(Cl)ccc1Oc1ccccc1 was read as KCNQ2 pot -10, KCNQ2 block -10*, KCNQ2 inh conf -32%*, KCNQ1 spec -35%*, CHO parental ctr -30%* and KCNQ2 inh confirm active.
Screening CCN1CCN(S(=O)(=O)c2ccc(Cl)c(C(=O)N(C)Cc3cccc(Cl)c3Cl)c2)CC1 returned KCNQ2 pot -6.9, KCNQ2 block -6.9*, KCNQ2 inh conf inactive, KCNQ1 spec inactive and CHO parental ctr inactive.
COc1ccc(Cl)cc1NC(=O)CCNS(=O)(=O)c1cccc2nonc12 was read as KCNQ2 pot 0.7 and KCNQ2 block inactive.
Screening CCc1c(C)sc(NC(=O)c2ccccc2[N+](=O)[O-])c1C(N)=O returned KCNQ2 pot 0.64 and KCNQ2 block inactive.
CC(/C=N/Nc1nc(N2CCCCC2)nc(N2CCCCC2)n1)=C\c1ccccc1 was read as KCNQ2 pot -8.2, KCNQ2 block -8.2*, KCNQ2 inh conf -34%*, KCNQ1 spec -34%*, CHO parental ctr -26%* and KCNQ2 inh confirm inactive.
Screening C/C(=C\C(=S)Nc1ccccc1)Nc1cccc2ccccc12 returned KCNQ2 block inactive.
Screening COc1ccc(CNCC(O)(c2ccc(Cl)cc2)c2ccc(Cl)cc2)cc1 returned KCNQ2 pot -7.7, KCNQ2 block -7.7*, KCNQ2 inh conf inactive, KCNQ1 spec inactive and CHO parental ctr inactive.
For CCOC(=O)/C(=C\c1ccc(Cl)cc1)c1nc2sc(C)c(C)c2c(=O)[nH]1 the results were KCNQ2 pot -6.9 and KCNQ2 block -6.9*.
For CCc1cccc(CC)c1NC(=O)c1cc(CN2C(=O)c3ccccc3C2=O)ccc1OC the results were KCNQ2 pot -8 and KCNQ2 block -8*.
For OCCN1CCN(Cc2cc(Cl)c3cccnc3c2O)CC1 the results were KCNQ2 pot 1 and KCNQ2 block inactive.
`COc1ccc(S(=O)(=O)N2CCC(C(=O)NCc3cccnc3)CC2)cc1OC` gave KCNQ2 block inactive.
`N#CC1(C#N)[C@@H](C(=O)C23CC4CC(CC(C4)C2)C3)C12CCOCC2` gave KCNQ2 block inactive.
Screening CC(=O)Nc1cc(NC(C)=O)ncn1 returned KCNQ2 block inactive.
Screening CCOc1cc(CNCCc2ccc(S(N)(=O)=O)cc2)ccc1OCc1ccccc1 returned KCNQ2 block inactive.
`CN(c1ccc([N+](=O)[O-])cc1C(N)=O)C1CCCCC1` gave KCNQ2 pot 0.28 and KCNQ2 block inactive.
Screening O=C(Nc1ccc(N2CCOCC2)cc1)c1cc(-c2ccncc2)nc2ccccc12 returned KCNQ2 block inactive.
For CCOc1ccc(-c2cc(N)n(S(=O)(=O)c3ccc(OC)cc3)n2)cc1 the results were KCNQ2 pot 2 and KCNQ2 block inactive.
`Cc1ccc(S(=O)(=O)Nc2ccccc2C(=O)N2CCCCCC2)cc1` gave KCNQ2 block inactive.
For CCOC(=O)c1c(C)nc2c(c1-c1ccccc1)C(=O)c1ccccc1-2 the results were KCNQ2 pot -12, KCNQ2 block -12*, KCNQ2 inh conf -30%*, KCNQ1 spec inactive, CHO parental ctr inactive and KCNQ2 inh confirm active.
`Cc1ccc(C)c(Nc2nn3c(=O)c4ccc(C(=O)NCc5cccnc5)cc4nc3s2)c1` gave KCNQ2 pot 0.89 and KCNQ2 block inactive.
For COC(=O)c1cc(=O)n(Cc2ccc(F)cc2)c(=Nc2ccccc2)s1 the results were KCNQ2 pot -5.8 and KCNQ2 block -5.8*.
For CCCCOc1cccc(OCCCC)c1C(=O)Nc1cc(C)on1 the results were KCNQ2 pot -9.7, KCNQ2 block -9.7*, KCNQ2 inh conf -43%*, KCNQ1 spec -34%*, CHO parental ctr -34%* and KCNQ2 inh confirm active.
`O=C(O)c1cc(-c2ccc(-c3c(-c4ccc5c(c4)OCO5)noc3-c3ccsc3)cc2)nc2ccccc12` gave KCNQ2 block inactive.
Screening O=C(NCC(c1ccco1)N1CCc2ccccc2C1)c1cccc(Br)c1 (stereo not given) returned KCNQ2 pot -7.9, KCNQ2 block -7.9*, KCNQ2 inh conf inactive, KCNQ1 spec inactive and CHO parental ctr inactive.
`COC(=O)CSc1nc2c(c(-c3ccc(O)cc3)c1C#N)CCCC2` gave KCNQ2 block inactive.
Screening CN(C)C(CNC(=O)c1ccc(-c2ccccc2)cc1)c1ccccc1 (stereo not given) returned KCNQ2 pot -6.6, KCNQ2 block -6.6*, KCNQ2 inh conf inactive, KCNQ1 spec inactive and CHO parental ctr inactive.
